Source: PubChem BioAssay AID651593 (National Center for Advancing Translational Sciences (NCATS), 2012)
Among all 1,100 compounds or so, about 860 (78%) were called active. Not shown: some 19% with an inconclusive outcome. The call rests on the fitted dose curve; in most records, active means well fitted activation curve with a large enough effect; inconclusive means small, poorly fitted or top-dose-only effect; inactive means flat fitted curve, though single readings scatter. The set was probably picked from earlier hits. This is one part of the list.
Potency means the concentration at half of the fitted maximal effect.

Assay: qHTS of Nrf2 Activators: Hit Validation in Primary Assay; further: nearly all actives have a fitted effect of over 70% in size
Conditions: Nrf2/ARE reporter cell assay; Potency: activation; series mostly up to 46.1 µM
How it was run: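 AREc32 cells stably carrying an ARE-driven firefly luciferase, plated overnight, then exposed 24 h at 37 °C to compounds at several concentrations. ARE activation read as luminescence with Steady-Glo after 30 min at room temperature.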
For Fc1cccc(Cc2c(-c3ccco3)nc3ccc(Br)cn23)c1, the Potency was 20.6 µM (active). For Clc1ccc2c(NCc3ccccn3)ncnc2c1, the Potency was 4.61 µM (active). In the case of O=C(Cn1cnc2ccccc21)N/N=C/C(Br)=C/c1ccccc1, the Potency is reported as 20.6 µM (active). For CCn1c(/C=C/c2ccccc2F)nc2ccccc2c1=O, the Potency was 2.31 µM (active). With C=CCn1c(SCC(C)=O)nc2scc(-c3ccco3)c2c1=O the Potency was 0.731 µM (active). In the case of O=C(/C=C/c1ccco1)Nc1ccc2nn(-c3ccccc3)nc2c1, the Potency is reported as 7.31 µM (active). In the case of O=C(Nc1ccccc1)c1nc[nH]c1C(=O)Nc1ccccc1F, the Potency is reported as “inactive”. With Nc1ccc2c(Cl)cc(Cl)cc2c1 the Potency was 2.31 µM (active). In the case of Cc1ccc(C(=O)Nc2nc(-c3ccco3)c(-c3ccco3)s2)o1, the Potency is reported as 0.92 µM (active). With Cc1noc(C(=O)Nc2cc(Cl)ccc2O)c1Cl the Potency was 2.91 µM (active). With Fc1ccccc1-c1nc(-c2ccc(Cl)cc2)no1 the Potency was 3.26 µM (active). With CCn1c(=O)c([N+](=O)[O-])c(NCc2ccco2)c2ccccc21 the Potency was 5.8 µM (active). For O=[N+]([O-])c1ccccc1C=NNc1ccccc1, the Potency was 5.17 µM (active). With C/C(=N\Nc1ccc(F)cc1F)c1ccc(Br)s1 the Potency was 16.4 µM (active). For Cc1cc(C)c2c(N)c(C(=O)c3ccc(Br)cc3)oc2n1, the Potency was 4.11 µM (active). In the case of Cc1ccc(C)c(-c2nnc(NC(=O)c3ccc([N+](=O)[O-])o3)o2)c1, the Potency is reported as 2.91 µM (active). For Cc1ccc(-c2cc(C(F)(F)F)c(C#N)c(SCCC#N)n2)o1, the Potency was 2.59 µM (active). With O=C(Nc1cc(Cl)ccc1-n1cncn1)c1ccco1 the Potency was 10.3 µM (active). For N=c1n(CCN2CCOCC2)c2ccccc2n1CC(=O)c1cccc([N+](=O)[O-])c1, the Potency was 2.91 µM (active). In the case of Nc1nonc1N/N=C/c1c(O)ccc2ccccc12, the Potency is reported as 6.51 µM (active). For CN1CCCC1CCNc1ccc2c(=O)c3ccccc3oc2c1 (stereo unspecified), the Potency was 2.06 µM (active). In the case of COc1ccc(Cl)cc1C(=O)O/N=C(\N)c1ccccn1, the Potency is reported as 2.91 µM (active). In the case of Clc1ccc(Br)cc1-c1nc(-c2ccncc2)no1, the Potency is reported as 4.61 µM (active). In the case of O=C1C(=Cc2cccc(Cl)c2)Cc2ccccc21, the Potency is reported as 4.61 µM (active). For CN(Cc1ccccc1)C(=O)c1ccc([N+](=O)[O-])o1, the Potency was 16.4 µM (active). With Nc1nc(Nc2ccccc2F)nc(NCc2ccco2)c1[N+](=O)[O-] the Potency was 2.31 µM (active). For OCCC#Cc1c(-c2ccsc2)sc2ccccc12, the Potency was 2.31 µM (active). In the case of O=c1oc2ccccc2cc1-c1csc(Nc2ccc(O)cc2)n1, the Potency is reported as 4.61 µM (active). With CC(C)(C)c1csc(NC(=O)CCS(=O)(=O)c2ccc(F)cc2)n1 the Potency was 20.6 µM (active). In the case of O=C(CNC(=S)NC(=O)c1ccccc1Br)c1ccccc1, the Potency is reported as “inactive”. In the case of N#Cc1nc(-c2ccco2)oc1N1CCCC1, the Potency is reported as 2.31 µM (active). With CCn1c(NC(=O)c2cccs2)nc2ccccc21 the Potency was 5.17 µM (active). In the case of O=C(COC(=O)c1cc2ccccc2cc1O)Nc1ccccc1F, the Potency is reported as 20.6 µM (active). In the case of Oc1ccccc1C=NN=Cc1c(O)ccc2ccccc12, the Potency is reported as 3.66 µM (active). For NC(=O)N/N=C/c1ccccc1OC(=O)c1ccccc1Br, the Potency was 3.26 µM (active). For COc1ccc(N2C(=O)/C(=C\c3ccco3)N=C2SCC(N)=O)cc1Cl, the Potency was 1.64 µM (active). With Cn1c(=O)c(C(=O)NNC(=O)c2ccccc2F)c(O)c2ccccc21 the Potency was 2.31 µM (active). In the case of Cc1ccccc1NC(=O)/C(C#N)=C\c1ccsc1, the Potency is reported as 3.66 µM (active). With CSc1ccccc1NC(=O)COC(=O)/C=C/c1ccco1 the Potency was 1.16 µM (active). For CC(=O)N(/N=C1\Sc2ccccc2C1=O)c1ccccc1, the Potency was 20.6 µM (active). In the case of c1coc(-c2cnc3ccccc3n2)c1, the Potency is reported as 5.17 µM (active). In the case of O=C(Nc1ccccc1C(=O)N/N=C/c1ccco1)c1ccccc1, the Potency is reported as 2.31 µM (active). For Cc1ccc(-c2nc(C=Nc3ccc(O)cc3)c(O)o2)cc1, the Potency was 16.4 µM (active). With O=C(Nc1cccc(F)c1)c1cc(-c2ccco2)nc2ccccc12 the Potency was 2.06 µM (active). In the case of CCN1CCN(c2sc(S(C)(=O)=O)nc2S(=O)(=O)c2ccc(Cl)cc2)CC1, the Potency is reported as 14.6 µM (active). For CCn1c(SCC(=O)N/N=C/C=C/c2ccco2)nc2ccccc21, the Potency was 1.46 µM (active). For Cc1cc(NC(=O)C2CCCC2)nc2c1c(=O)oc1ccccc12, the Potency was 2.31 µM (active). In the case of c1cncc(-c2noc(-c3cccc4ccccc34)n2)c1, the Potency is reported as 1.16 µM (active). For Cc1cc(C)n2nc(/C(C#N)=C/c3ccccn3)c(C#N)c2n1, the Potency was 18.4 µM (active). With O=c1[nH]c(O)c(/C=C2\C=Nc3ccc(Br)cc32)[nH]1 the Potency was 8.2 µM (active). In the case of Oc1ccc(CNc2ccccc2O)cc1, the Potency is reported as 16.4 µM (active). In the case of Cc1cc(=O)oc2c(C(=O)/C=C\c3cccs3)c(O)ccc12, the Potency is reported as 9.2 µM (active). With Cc1cccc(C)c1OCC(=O)N/N=C/C=C/c1ccco1 the Potency was 0.517 µM (active). With COc1ccc(Cl)cc1-c1nc(-c2ccncc2)no1 the Potency was 4.61 µM (active). In the case of Cc1cc(C(=O)Nc2cc(Br)ccc2O)on1, the Potency is reported as 13 µM (active). In the case of COc1cc2c(cc1NC(=O)c1cccc(F)c1)CCCC2, the Potency is reported as 2.59 µM (active). With Cc1ccc(NC(=O)/C=C/c2ccc([N+](=O)[O-])s2)cc1 the Potency was 2.31 µM (active). With Brc1ccc(-c2csc(N/N=C/c3ccco3)n2)cc1 the Potency was 2.91 µM (active). For O=C(CSc1nccc(-c2cccs2)n1)Nc1cccc(Cl)c1Cl, the Potency was 2.31 µM (active). In the case of COc1ccccc1C(=O)COC(=O)c1cccs1, the Potency is reported as 6.51 µM (active). With Cc1nc(-c2ccccn2)sc1C(=O)Nc1ccc(F)cc1 the Potency was 2.31 µM (active). For Cc1ccc(-c2cc(-c3cccc(F)c3)n[nH]2)c(O)c1, the Potency was 2.59 µM (active). For Cc1cc(C)n2nc(-c3ccc(F)cc3)cc2n1, the Potency was 20.6 µM (active). For CCn1nc(C(=O)Nc2cccc3ccccc23)c(Cl)c1Cl, the Potency was 18.4 µM (active). For O=c1c(-c2ccco2)[n+]([O-])c2ccccc2n1OCc1c(F)cccc1F, the Potency was 0.58 µM (active). In the case of Cc1cccn2c(=O)c(C=NCCO)c(NCc3ccco3)nc12, the Potency is reported as 2.59 µM (active). With COC(=O)c1c(NC(=O)/C=C/C(=O)O)sc(C)c1-c1ccc(C(C)C)cc1 the Potency was 10.3 µM (active). In the case of Cc1nnc2n1N=CC=C(c1ccccc1)S2, the Potency is reported as 3.66 µM (active). For O=C(Nc1ccccn1)c1ccc(Cl)c([N+](=O)[O-])c1, the Potency was 18.4 µM (active). For c1ccc(N2CC3COc4ccccc4C3=N2)cc1 (stereo unspecified), the Potency was 2.59 µM (active). With Cc1ccc(-c2nc(NCc3ccco3)c3ccccc3n2)cc1 the Potency was 6.51 µM (active). For Cc1cc(N2CCOCC2)n2nc(-c3cccc(F)c3)cc2n1, the Potency was 1.46 µM (active). With O=C(Nc1nc2ccc(F)cc2s1)c1ccc([N+](=O)[O-])o1 the Potency was 3.66 µM (active). For Cc1cccc2cc3c(nc12)-c1ccccc1C3=O, the Potency was 10.3 µM (active). With Cc1nc2sc(C(=O)c3ccccc3)c(N)c2c2c1CCCC2 the Potency was 3.66 µM (active). With COC(=O)c1ccc(Cl)cc1NC(=O)/C=C/c1ccc(C)o1 the Potency was 2.06 µM (active). With COc1ccc(NC(=O)c2cc(-c3cccs3)on2)c(OC)c1 the Potency was 1.3 µM (active). In the case of O=C1CC(C(=O)Nc2ccc(Cl)c(Cl)c2)S/C(=N\N=C\c2ccco2)N1 (stereo unspecified), the Potency is reported as 0.731 µM (active). For Cn1c(SCC(=O)N/N=C/C=C\c2ccco2)nc2ccccc21, the Potency was 2.59 µM (active). For Cc1cc(O)cc2c1C(=O)/C(=C/c1ccco1)O2, the Potency was 1.84 µM (active). For O=C(Nc1ccccn1)c1csc2c1CCCC2, the Potency was 5.8 µM (active). With CN1CCN(C(=O)CCN2C(=O)/C(=C/c3cccc(Br)c3)SC2=S)CC1 the Potency was 5.17 µM (active). For O=C(Nc1ccccn1)Nc1ccccc1[N+](=O)[O-], the Potency was 4.11 µM (active). For O=C(/C=C/Nc1ccc(F)cc1)c1cccs1, the Potency was 6.51 µM (active). For CSc1nc2sc3c(c2c(=O)n1C)CCC(C)C3 (stereo unspecified), the Potency was 18.4 µM (active). In the case of Clc1cccc(Cl)c1/C=N\Nc1nccs1, the Potency is reported as 9.2 µM (active). For CC(=O)NCCNc1nc2cc(-c3cscc3C)sc2c(=O)n1C, the Potency was 1.3 µM (active). In the case of COc1cccc(-c2nc(-c3ccccc3)no2)c1, the Potency is reported as 2.91 µM (active). For S=C(NNc1ccc2ccccc2c1)NC1CCCCC1, the Potency was 13 µM (active). For COC(=O)c1sccc1NC(=O)c1cc(C)on1, the Potency was 16.4 µM (active). In the case of CSc1ccc(-c2cc(=O)c3ccccc3o2)cc1, the Potency is reported as 2.06 µM (active). In the case of CC(C)N1C/C(=C/c2cccnc2)C(=O)/C(=C/c2cccnc2)C1, the Potency is reported as 3.66 µM (active). For CCCc1nc([N+](=O)[O-])c(S(=O)(=O)c2ccccc2)n1CC(C)C, the Potency was 3.26 µM (active). With O=c1oc2ccccc2cc1-c1nc2c(s1)CCc1ccccc1-2 the Potency was 3.26 µM (active). In the case of Nc1c(Cl)cc(N=Nc2ccccc2)cc1Cl, the Potency is reported as 2.59 µM (active). With N/C(=N\OC(=O)c1ccco1)c1cccc(Br)c1 the Potency was 20.6 µM (active). In the case of CN(C)CCN(C(=O)/C=C/c1cccs1)c1nc2ccc(F)cc2s1, the Potency is reported as 2.06 µM (active). In the case of O=C(NCCc1c[nH]c2ccccc12)c1ccc([N+](=O)[O-])o1, the Potency is reported as 5.17 µM (active). With O=C(Nc1ccccc1)c1cc([N+](=O)[O-])ccc1Cl the Potency was 1.46 µM (active). With O=c1c(-c2ccco2)[n+]([O-])c2ccccc2n1OCc1ccccc1 the Potency was 5.17 µM (active). In the case of S=c1[nH]nc(-c2ccco2)n1/N=C/c1cccc(Cl)c1Cl, the Potency is reported as 10.3 µM (active).
